In the library only some 19% were active in any assay of this set; here they are far more common.
HT1080 IDH1KD tx = toxicity to HT-1080 IDH1 knockdown cells (counter line); HT-1080 IDH1 knockdown viability, ATP luminescence, 48 h; Potency, µM (titrated, usually from 46.1 µM), most hits filed as cytotoxic; actives 2% (n = 360,000)
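In this qHTS, HT-1080 cells depleted of IDH1 are exposed for 48 h at 37 °C to compound titrations. Toxicity is scored from CellTiter-Glo luminescence, with DMSO as full viability and medium alone as none.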
IL-1B inflam inh = blocks inflammasome-driven IL-1 beta release. actives 4.7% (n = 360,000). activity change, % at 57.5 µM. THP-1 LPS/ATP IL-1B secretion, AlphaLISA, 16 h; stronger effect = lower value; in the data active = activity change below about -50%; inconclusive = mostly about -30% to -49%
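THP-1 cells pretreated 1 hr with compounds (up to 57.5 uM final), then stimulated with LPS (250 ng/mL final) plus ATP (1.25 mM final); secreted IL-1B measured by AlphaLISA after 16 hr, decreased signal indicating inhibition.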
TDP1 cell noCPT = qHTS for Inhibitors of human tyrosyl-DNA phosphodiesterase 1 (TDP1): qHTS in cells in absence of CPT. DT40 Tdp1-/- hTDP1 cells, no CPT, ATP luminescence, 48 h. Potency, µM (titrated, usually from 46.2 µM), actives largely listed as inhibitors. actives 15% (n = 420,000); also: nearly all actives have a fitted effect of over 55% in size
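Luminescent ATP content (CellTiter-Glo) served as the growth readout. Knockout chicken DT40 cells expressing human TDP1 were exposed to compounds without camptothecin for a minimum 48 hr at 37 °C.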
DT40 TDP1 CPT = growth inhibition of DT40 Tdp1-/-;hTDP1 cells with camptothecin (screen for TDP1 inhibitors); chicken DT40 Tdp1-/-;hTDP1 cells + 20 nM CPT, ATP luminescence, 48 h; Potency, µM (highest dose often 46.2 µM), usual class: inhibitors; actives 12% (n = 420,000); also: nearly all actives have a fitted effect of over 55% in size
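Chicken DT40 Tdp1-/- cells stably complemented with human TDP1 were seeded at 400 cells/well in medium containing 20 nM camptothecin, exposed to pin-transferred compounds, and grown at 37 °C for at least 48 hr. Viability was read as ATP luminescence.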
HT1080NT lethal = kills 2HG-producing HT-1080-NT fibrosarcoma cells. Potency, µM (titrated, usually from 46.1 µM), actives largely listed as cytotoxic. HT-1080-NT fibrosarcoma viability, CellTiter-Glo ATP luminescence, 48 h. actives 1.6% (n = 360,000);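 also: NT is the 2HG producing partner of a matched IDH1 knockdown line; nearly all actives have a fitted effect of over 55% in size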
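Fibrosarcoma NT cells, 750 per well in 5% FBS RPMI, were exposed to compound for 48 hours. Viability: CellTiter-Glo luminescence.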
Numbers stand for hits; – = inactive; ? = inconclusive; · = not tested or not shown. Unless noted, calls follow the shape of the dose curve; as a rule, active = well fitted curve in the direction sought with a large enough effect; inconclusive = small, poorly fitted or top-dose-only effect, or another doubt; inactive = no such curve, though single readings can be large; an effect the other way counts as inactive or inconclusive.

SMILES	HT1080 IDH1KD tx	IL-1B inflam inh	TDP1 cell noCPT	DT40 TDP1 CPT	HT1080NT lethal
CCOC(=O)Cc1csc(NC(=O)c2c(C)noc2C)n1	–	–	–	–	–
CCCOc1ccccc1/C=C(\C#N)C(=O)Nc1cccc(C)n1	–	–	–	–	–
CS(=O)(=O)N1c2ccccc2[C@]2([C@@]34C[C@H]5C(=O)N[C@@H](Cc6ccccc6)C(=O)N5[C@@H]3N(S(C)(=O)=O)c3ccccc34)C[C@H]3C(=O)N[C@@H](Cc4ccccc4)C(=O)N3[C@H]12	–	–	–	–	–
Cc1ccc2nc(SCC(=O)N3CCC4(CC3)CC4C(=O)Nc3ccc(F)c(F)c3)[nH]c2c1 (stereo unspecified)	·	·	23µM	?	·
Cc1ccc(S(=O)(=O)N2CCN(c3nc4ccccc4nc3-n3nc(C)cc3C)CC2)cc1	–	–	?	?	–
Cc1csc[n+]1CC(=O)c1ccc(I)cc1	·	·	?	16µM	·
CCOC(=O)C1CCN(c2ncnc3c2c(-c2ccccc2)cn3-c2ccccc2)CC1	–	–	23µM	?	–
COC(=O)c1ccc(C(=O)OC)c(-n2c(=O)c3ccccc3c3ccccc3c2=O)c1	–	–	?	?	–
O=C(CSc1nnc(-c2ccncc2)n1-c1ccc(F)cc1)NNC(=O)c1cccc(O)c1	–	–	–	?	–
CN(CC(=O)N1CCN(Cc2ccccc2)CC1)C(=O)Cc1ccc(Cl)c(Cl)c1	–	–	15µM	?	–
CCNC(=S)Nc1cccc(S(=O)(=O)Nc2ccccc2OC)c1	–	–	23.1µM	?	–
Cc1ccc(C(=O)NCC(=O)NCC(c2cccs2)N(C)C)cc1C (stereo unspecified)	–	–	–	–	–
CCOC(=O)c1ccccc1NC1c2ccccc2C(=O)N1c1ccc(C)cn1 (stereo unspecified)	–	–	18µM	?	–
COCCn1c(C)cc(C(=O)CSc2cc(C)c3ccccc3n2)c1C	–	-69.1	?	?	–
COc1cc(C(=O)OCc2cc(=O)n3nc(C4CCCCC4)sc3n2)cc(OC)c1OC	·	·	10µM	12µM	·
C/C(=C\C(=O)OCCCCCCCCC(=O)O)C[C@@H]1OC[C@H](C[C@@H]2O[C@H]2[C@@H](C)[C@H](C)O)[C@@H](O)[C@H]1O	–	–	1.5µM	1µM	?
CC1CCN(c2nc3c(S(=O)(=O)c4ccccc4)nnn3c3ccsc23)CC1	·	·	–	–	·
CCN1CCN(c2nn3c(=O)c4ccccc4nc3c3ccccc23)CC1	?	-58	16µM	?	?
Cc1cccc(NC(=O)COn2nnc3ccc(S(C)(=O)=O)cc32)c1	–	–	?	–	?
C=CCn1c(SCC#N)nnc1-c1ccc2ncccc2c1	–	–	–	–	–
CCOC(=O)CC1C(=O)NCCN1C1CCCC1 (stereo unspecified)	–	–	–	–	–
COc1ccc(CC(N)c2csc(NC(=O)c3ccc(OC)cc3)n2)cc1 (stereo unspecified)	–	?	21µM	16µM	?
COc1cc2c(cc1OC)-c1cc(Nc3ccc(F)cc3)nc(=O)n1CC2	–	-51.2	?	?	–
COc1ccc2c(c1)C(=O)O[C@@H](c1ccccc1)C[C@@H](O)C(=O)CC2	–	–	?	–	–
Cc1nnc(N(C)C(=O)c2ccncc2)s1	–	–	–	–	–
SMILES	HT1080 IDH1KD tx	IL-1B inflam inh	TDP1 cell noCPT	DT40 TDP1 CPT	HT1080NT lethal
OC(CNCCC(c1ccccc1)c1ccccc1)COc1ccccc1 (stereo unspecified)	23µM	-105	13µM	13µM	?
CN(C)C(=O)c1ccc(-c2nc(Nc3ccc(F)cc3)c3ccccc3n2)cc1	·	·	23µM	?	·
O=C(O)c1cc(OCc2ccccc2)cc(OCc2ccccc2)c1	–	–	–	–	–
COc1ccccc1NC(=O)c1cc2cc(Br)ccc2oc1=N	–	–	?	?	–
CCCCN(c1ccccc1)c1ncnc2c1cnn2-c1ccc(Cl)cc1	·	·	18µM	16µM	·
Oc1ccc(OCc2ccccc2)cc1	·	·	?	4.04µM	·
